From the supplement of paper PMC6992640
± gives the standard deviation of the averaged measurements.

Tests used:
Experiment in all cases: cell viability (% of vehicle); higher = less cytotoxic
Details in all cases: 10 µM; 72 h
[1] = system: HCI01 (cells of a triple-negative basal-like breast cancer xenograft)
[2] = system: HCI03 (cells of an ER-positive luminal breast cancer xenograft)
[3] = system: HCI09 (cells of a triple-negative luminal androgen receptor type breast cancer xenograft)
[4] = system: HCI11 (cells of an ER-positive luminal breast cancer xenograft)
[5] = system: HCI13 (cells of an ER-positive luminal breast cancer xenograft)
[6] = system: HCI16 (cells of a triple-negative basal-like breast cancer xenograft)
[7] = system: UCD52 (cells of a triple-negative basal-like breast cancer xenograft)
[8] = system: WHIM2 (cells of a triple-negative basal-like breast cancer xenograft)
[9] = system: WHIM30 (cells of a triple-negative basal-like breast cancer xenograft)
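Further: PDX cells carrying CMV promoter-driven luciferase, viability read as total photon flux per second by IVIS imaging following D-luciferin, vehicle control 0.1% DMSO.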

Row | Compound | cell viability [1] | cell viability [2] | cell viability [3] | cell viability [4] | cell viability [5] | cell viability [6] | cell viability [7] | cell viability [8] | cell viability [9]
1 | CC(CCC(=O)O)C1CCC2C3CCC4CC(O)CCC4(C)C3CC(O)C12C (stereo not drawn) [Deoxycholic acid] | 119 ± 25 | 143 | 107 ± 23 | 103 | 107.1 ± 0.2 | 87.1 | 112 ± 3.8 | 104 ± 19 | 91.5 ± 0.73
2 | CN(C)CCC(c1ccc(Cl)cc1)c1ccccn1.O=C(O)C=CC(=O)O (stereo not drawn) [Chlorpheniramine Maleate] | 157 ± 40 | 115 | 108 ± 13 | 97 | 178 ± 38 | 126 | 79.7 ± 2.5 | 82.8 ± 11 | 127 ± 12
3 | CCNC1CC(N)C(OC2OC(CN)=CCC2N)C(O)C1OC1OCC(C)(O)C(NC)C1O.CCNC1CC(N)C(OC2OC(CN)=CCC2N)C(O)C1OC1OCC(C)(O)C(NC)C1O.O=S(=O)(O)O.O=S(=O)(O)O.O=S(=O)(O)O.O=S(=O)(O)O.O=S(=O)(O)O (stereo not drawn) [Netilmicin Sulfate] | 99.3 ± 34 | 125 | 125 ± 46 | 111 | 98.3 ± 2.5 | 138 | 120 ± 18 | 115.7 ± 1.1 | 138 ± 28
4 | S=P(N1CC1)(N1CC1)N1CC1 | 109 ± 26 | 143 | 104 ± 1.4 | 103 | 111.3 ± 0.35 | 120 | 96.8 ± 5.2 | 83.8 ± 23 | 119 ± 11
5 | COc1ccccc1N1CCN(CC(O)COc2cccc3ccccc23)CC1 (stereo not drawn) [Naftopidil] | 116 ± 8.4 | 84.3 | 87.2 ± 14 | 107 | 103 ± 19 | 108 | 67.4 ± 2.8 | 89.8 ± 24 | 104 ± 12
6 | CC(=O)Oc1ccccc1C(=O)O [Aspirin (Acetylsalicylic acid)] | 174 ± 16 | 107 | 98.5 ± 3.8 | 136 | 148 ± 30 | 151 | 142 ± 13 | 101 ± 16 | 160 ± 23
7 | C[N+]1(C)[C@@H]2C[C@@H](OC(=O)C(O)(c3cccs3)c3cccs3)C[C@H]1[C@@H]1O[C@@H]12.[Br-] [Tiotropium Bromide] | 124 ± 17 | 116 | 106 ± 18 | 102 | 116 ± 12 | 103 | 88.9 ± 4.2 | 94.7 ± 18 | 125 ± 12
8 | S=C(NCc1ccc2c(c1)OCO2)N1CCN(c2ncnc3c2oc2ccccc23)CC1 [Amuvatinib (MP-470, HPK 56)] | 107 ± 48 | 120 | 40 ± 18 | 81.7 | 82 ± 9.2 | 84.3 | 73 ± 1.1 | 149 ± 3.3 | 75.2 ± 9.7
9 | CCN1CCN(C(=O)NC(C(=O)NC2C(=O)N3C2SC(C)(C)C3C(=O)[O-])c2ccccc2)C(=O)C1=O.[Na+] (stereo not drawn) [Piperacillin Sodium] | 109 ± 7.5 | 91.8 | 76.1 ± 26 | 92.6 | 88.4 ± 1.3 | 111 | 108 ± 17 | 105 ± 18 | 152 ± 15
10 | Cl.N=C(N)N [Guanidine HCl] | 77.2 ± 10 | 96.3 | 96.5 ± 9.5 | 85.6 | 125 ± 4.1 | 126 | 79.1 ± 8.1 | 97.7 ± 5.6 | 135 ± 2.3
11 | Cc1cnc(C(=O)NCCc2ccc(S(=O)(=O)NC(=O)NC3CCCCC3)cc2)cn1 [Glipizide] | 104 ± 16 | 128 | 106 ± 16 | 108 | 93.1 ± 1.8 | 99.1 | 83.6 ± 5.6 | 87.2 ± 11 | 138 ± 12
12 | O=NN(CCCl)C(=O)NC1CCCCC1 [Lomustine] | 94.4 ± 38 | 115 | 93.2 ± 13 | 95.2 | 83.2 ± 8.6 | 146 | 80.2 ± 12 | 91.3 ± 13 | 125 ± 10
13 | CCCCC(=O)OC1CCC2C3CCc4cc(O)ccc4C3CCC12C (stereo not drawn) [Estradiol valerate] | 157 ± 47 | 122 | 98.1 ± 4.8 | 91.3 | 182 ± 36 | 137 | 90.6 ± 7.6 | 88.9 ± 8.9 | 134 ± 9.2
14 | O=C(O)CCC(=O)O.O=C(OC1CN2CCC1CC2)N1CCc2ccccc2C1c1ccccc1 (stereo not drawn) [Solifenacin succinate] | 90.4 ± 10 | 107 | 91.8 ± 7 | 86.9 | 118 ± 9.5 | 104 | 57.36 ± 0.49 | 76.8 ± 2.9 | 87.6 ± 3.7
15 | COc1ccc2c(c1)c(CC(=O)OCC(=O)O)c(C)n2C(=O)c1ccc(Cl)cc1 [Acemetacin] | 108 ± 3.5 | 113 | 97.6 ± 29 | 97.4 | 111 ± 9 | 106 | 78.2 ± 5 | 86.9 ± 22 | 76.6 ± 11
16 | CC12CCC3c4ccc(O)cc4CCC3C1CCC2OC(=O)CCC1CCCC1 (stereo not drawn) [Estradiol Cypionate] | 168 ± 2.2 | 101 | 96.6 ± 4.5 | 93.1 | 180 ± 16 | 147 | 92 ± 6.5 | 110 ± 10 | 130 ± 12
17 | CCC(C(C)O)n1ncn(-c2ccc(N3CCN(c4ccc(OCC5COC(Cn6cncn6)(c6ccc(F)cc6F)C5)cc4)CC3)cc2)c1=O (stereo not drawn) [Posaconazole] | 123 ± 2.6 | 78 | 59.1 ± 18 | 64.1 | 79.9 ± 3.4 | 94.5 | 74.8 ± 6.6 | 86.8 ± 13 | 105 ± 18
18 | CCN(CCCc1ccccc1)CCCc1ccccc1.O=C(O)CC(O)(CC(=O)O)C(=O)O [Alverine Citrate] | 99.4 ± 3.5 | 95.5 | 104 ± 10 | 94.6 | 190 ± 4.8 | 118 | 59.9 ± 0.87 | 88.6 ± 4 | 102 ± 15
19 | CCCc1cc(C(N)=S)ccn1 [Protionamide] | 90.1 ± 32 | 117 | 97.5 ± 3 | 89.2 | 117 ± 10 | 112 | 100.1 ± 0.95 | 84 ± 27 | 112 ± 7.7

Row | Compound | cell viability [1] | cell viability [2] | cell viability [3] | cell viability [4] | cell viability [5] | cell viability [6] | cell viability [7] | cell viability [8] | cell viability [9]
20 | COCCCOc1ccnc(C[S+]([O-])c2nc3ccccc3[nH]2)c1C (stereo not drawn) [Rabeprazole] | 156 ± 40 | 159 | 116 ± 3.5 | 123 | 152 ± 1.6 | 161 | 128 ± 27 | 131 ± 15 | 138 ± 8.2
21 | CC(C)(Oc1ccc(CCNC(=O)c2ccc(Cl)cc2)cc1)C(=O)O [Bezafibrate] | 108.4 ± 0.24 | 101 | 95.5 ± 17 | 104 | 97.3 ± 2.6 | 123 | 101 ± 8.8 | 112 ± 14 | 113 ± 6.7
22 | CN(C)CCCOc1nn(Cc2ccccc2)c2ccccc12.Cl [Benzydamine HCl] | 171 ± 76 | 85.4 | 79 ± 16 | 104 | 66.2 ± 11 | 163 | 100.3 ± 0.44 | 116 ± 6.4 | 123 ± 18
23 | CC(O)C1C(=O)N2C(C(=O)O)=C(SC3CNC(CNS(N)(=O)=O)C3)C(C)C12 (stereo not drawn) [Doripenem] | 91.4 ± 3.9 | 103 | 143 ± 73 | 106 | 99.2 ± 19 | 85.2 | 82.7 ± 7.5 | 93.3 ± 19 | 90.3 ± 15
24 | O=C1CN(/N=C/c2ccc(-c3ccc([N+](=O)[O-])cc3)o2)C([O-])=N1.[Na+] [Dantrolene, sodium salt] | 98.7 ± 15 | 174 | 83.5 ± 7.8 | 99.1 | 105 ± 9.9 | 110 | 92.4 ± 4.7 | 104 ± 4 | 130 ± 7.4
25 | CCOC(=O)n1ccn(C)c1=S [Carbimazole] | 90.9 ± 7.9 | 145 | 95 ± 11 | 93.4 | 66.4 ± 18 | 101 | 95.5 ± 7.5 | 104 ± 30 | 135 ± 11
26 | COC(=O)C1=C(C)NC(C)=C(C(=O)OCC(C)C)C1c1ccccc1[N+](=O)[O-] (stereo not drawn) [Nisoldipine] | 98.3 ± 32 | 109 | 27.4 ± 1.6 | 74 | 93.1 ± 39 | 180 | 84.1 ± 5.2 | 88.6 ± 17 | 123 ± 16
27 | NCC1OC(OC2C(N)CC(N)C(OC3OC(CO)C(O)C(N)C3O)C2O)C(N)CC1O (stereo not drawn) [Tobramycin] | 112 ± 23 | 124 | 98.5 ± 5.4 | 83.1 | 58 ± 9.4 | 88 | 85.3 ± 6.8 | 122 ± 32 | 123 ± 5.3
28 | CC1(C)SC2C(NC(=O)C(NC(=O)N3CCNC3=O)c3ccccc3)C(=O)N2C1C(=O)[O-].[Na+] (stereo not drawn) [Azlocillin sodium salt] | 97.6 ± 24 | 131 | 104 ± 17 | 104 | 76.5 ± 9.1 | 130 | 97.766 ± 0.039 | 106 ± 29 | 125 ± 12
29 | COc1cc2nc(N3CCN(C(=O)C4COc5ccccc5O4)CC3)nc(N)c2cc1OC.CS(=O)(=O)O (stereo not drawn) [Doxazosin Mesylate] | 116.9 ± 0.43 | 94.7 | 73.2 ± 34 | 83.3 | 103 ± 15 | 123 | 92.4 ± 14 | 62.6 ± 10 | 117 ± 13
30 | c1ccc(-c2ccc(C(c3ccccc3)n3ccnc3)cc2)cc1 (stereo not drawn) [Bifonazole] | 93.4 ± 4.3 | 108 | 74 ± 1.6 | 95.3 | 84.3 ± 22 | 108 | 149 ± 50 | 121 ± 1.4 | 126 ± 20
31 | CC(=O)[C@@]1(O)CC[C@H]2[C@@H]3CCC4=CC(=O)CCC4=C3[C@@H](c3ccc(N(C)C)cc3)C[C@@]21C [Ulipristal] | 70.8 ± 48 | 147 | 36.6 ± 13 | 82.9 | 113 ± 3.3 | 118 | 93.5 ± 11 | 87.8 ± 10 | 142 ± 1.3
32 | CN(C)C(=O)c1cc2cnc(Nc3ccc(N4CCNCC4)cn3)nc2n1C1CCCC1 | 109 ± 4.3 | 135 | 114 ± 30 | 138 | 126 ± 13 | 91.7 | 148 ± 8.1 | 108 ± 13 | 130 ± 9.5
33 | CCC1(O)CC2CN(CCc3c([nH]c4ccccc34)C(C(=O)OC)(c3cc4c(cc3OC)N(C)C3C(O)(C(=O)OC)C(OC(C)=O)C5(CC)C=CCN6CCC43C65)C2)C1.O=S(=O)(O)O (stereo not drawn) [Vinblastine sulfate] | 127 ± 23 | 88.5 | 61 ± 26 | 102 | 40.1 ± 2.1 | 144 | 80.3 ± 1.4 | 76.8 ± 13 | 102 ± 19
34 | CC(Cn1cnc2c(N)ncnc21)OCP(=O)(O)O (stereo not drawn) [Tenofovir] | 89.1 ± 9.4 | 123 | 103 ± 15 | 106 | 112 ± 11 | 116 | 90.6 ± 6.9 | 99.3 ± 14 | 121.3 ± 1.2
35 | OCCOCCN1CCN(C2=Nc3ccccc3Sc3ccccc32)CC1 [Quetiapine] | 122 ± 13 | 109 | 94.9 ± 23 | 94.1 | 116 ± 8.1 | 94.1 | 101 ± 4 | 104 ± 5.5 | 131 ± 13
36 | C[N+](C)(CCOc1ccccc1)Cc1ccccc1.O=C(O)c1cc2ccccc2cc1[O-] [Bephenium Hydroxynaphthoate] | 121 ± 9.4 | 127 | 128 ± 23 | 125 | 103 ± 21 | 104 | 89.6 ± 12 | 112 ± 22 | 151 ± 20
37 | CN(C)CCC=C1c2ccccc2COc2ccc(CC(=O)O)cc21.Cl [Olopatadine HCl] | 122 ± 18 | 130 | 101 ± 9.1 | 97.6 | 182 ± 38 | 99.1 | 81.6 ± 14 | 87.1 ± 13 | 108 ± 4.9
